# Test results reported in PubChem BioAssay (Tox21).
# “And” between values parts separate entries of the source, which are not always exact repeats. Equal values may be shown once. Records with an inconclusive call do not appear. A call without a number means that no potency is given here. The source holds several records for some structures; these can differ, active in one and inactive in another. The source made the active and inactive calls. Unless noted, the call rests on the fitted dose curve.
# Tests used:
# [1] = Nuclear factor erythroid 2-related factor 2/antioxidant responsive element (Nrf2/ARE) small molecule agonists: qHTS cell viability counter screen in human keratinocytes (AID 1919968; active means well fitted curve in the direction sought with a large enough effect in the repeat runs; an effect the other way counts as inactive or inconclusive; further: nearly all actives have a fitted effect of over 55% in size)
# In short: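 Cells of the KeratinoSens line were plated at 1,500 per well and left for 5 h before compound transfer from DMSO stocks. After a 23 h incubation (37 C, 5% CO2), CellTiter-Fluor was added. Signal was taken as fluorescence intensity 1 h later.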
# [2] = Nuclear factor erythroid 2-related factor 2/antioxidant responsive element (Nrf2/ARE) small molecule agonists: luciferase reporter gene qHTS assay in human keratinocytes (AID 1919969); further: nearly all actives have a fitted effect of over 35% in size; further: potency means the concentration at half of the fitted maximal effect
# [3] = target: Gonadotropin-releasing hormone receptor (Homo sapiens) (UniProt P30968); test: Human gonadotropin-releasing hormone receptor (GnRHR) small molecule agonists, calcium flux assay in GnRHR-HEK293 cells (AID 1920063); further: nearly all actives have a fitted effect of over 35% in size
# Chain of Gonadotropin-releasing hormone receptor (Homo sapiens) (P30968 whole entry, looked up): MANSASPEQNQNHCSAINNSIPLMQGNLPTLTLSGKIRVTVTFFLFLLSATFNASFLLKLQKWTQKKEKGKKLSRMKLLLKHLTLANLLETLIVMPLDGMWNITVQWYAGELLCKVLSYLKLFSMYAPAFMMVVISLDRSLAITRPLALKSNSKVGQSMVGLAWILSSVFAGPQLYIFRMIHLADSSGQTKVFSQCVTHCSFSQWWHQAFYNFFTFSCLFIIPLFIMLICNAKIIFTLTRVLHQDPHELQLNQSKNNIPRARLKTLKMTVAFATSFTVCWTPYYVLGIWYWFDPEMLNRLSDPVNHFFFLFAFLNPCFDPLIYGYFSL
# In short: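 Compounds dissolved in DMSO are pin-transferred onto dye-loaded GnRHR-HEK293 cells, which were seeded 18 h before at 37 C/5% CO2. Calcium signal is read as fluorescence intensity at 1 s intervals for 3 min.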
# [4] = target: KiSS-1 receptor (Homo sapiens) (UniProt Q969F8); test: Human kisspeptin (KISS1R) small molecule agonists, calcium flux assay in KISS1R-HEK293 cells (AID 1920064; active means well fitted curve in the direction sought with a large enough effect in the repeat runs; an effect the other way counts as inactive or inconclusive)
# Chain of KiSS-1 receptor (Homo sapiens) (Q969F8 whole entry, looked up): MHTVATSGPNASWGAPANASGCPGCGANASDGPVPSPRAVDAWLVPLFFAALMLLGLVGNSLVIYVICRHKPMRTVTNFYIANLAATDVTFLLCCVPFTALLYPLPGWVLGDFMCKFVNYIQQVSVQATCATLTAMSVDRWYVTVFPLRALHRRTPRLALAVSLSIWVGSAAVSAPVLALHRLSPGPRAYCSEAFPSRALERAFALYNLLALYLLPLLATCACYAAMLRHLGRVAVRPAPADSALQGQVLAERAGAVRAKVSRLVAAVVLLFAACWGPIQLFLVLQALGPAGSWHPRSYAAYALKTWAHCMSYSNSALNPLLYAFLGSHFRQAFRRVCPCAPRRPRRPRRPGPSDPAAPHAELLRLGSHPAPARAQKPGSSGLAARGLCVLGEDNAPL
# In short: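 Cell line: HEK293, stable human KISS1R. Dye loading 1 h at 37 C after 18 h culture. Read: kinetic fluorescence, 480/540 nm, 3 min at 1 s intervals.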
# [5] = G protein-coupled receptor (GPCR) small molecule agonists, calcium flux assay: HEK293 wild type cell line counter screen (AID 1920065)
# In short: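 Tox21 10K compounds, 15 concentrations each in triplicate, pin-transferred in DMSO onto dye-loaded cells; kinetic read at 480/540 nm for 3 min, 1 s intervals.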
# [6] = p53 small molecule agonists, cell-based qHTS assay with rat liver microsomes (AID 1963578)
# In short: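 Read-out is beta-lactamase reporter fluorescence (LiveBLAzer, 2 h, room temperature, dark) in p53RE-bla cells treated 16 h at 37 C with compound, rat liver microsomes and NADPH, both 0.5 mg/mL final.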
# [7] = p53 small molecule agonists, cell-based qHTS assay with human liver microsomes: qHTS cell viability counter screen (AID 1963579); further: nearly all actives have a fitted effect of over 45% in size
# In short: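 Cells carrying the p53 response-element beta-lactamase reporter are treated for 16 h at 37 C with test compounds in the presence of human liver microsomes and NADPH (both 0.5 mg/mL final); ATP-based CellTiter-Glo luminescence then reports viability.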
# [8] = p53 small molecule agonists, cell-based qHTS assay with rat liver microsomes: qHTS cell viability counter screen (AID 1963580); further: nearly all actives have a fitted effect of over 45% in size
# In short: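 Luminescent ATP readout (CellTiter-Glo, 30 min at room temperature) reports viability of p53RE-bla HCT-116 cells after 16 h at 37 C with test compounds under metabolic activation by rat liver microsomes and NADPH at 0.5 mg/mL final each.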
# [9] = p53 small molecule agonists, cell-based qHTS assay: qHTS cell viability counter screen (AID 1963581); further: nearly all actives have a fitted effect of over 45% in size
# In short: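 ATP content measured by luminescence in HCT-116 p53RE-bla cells treated 16 h at 37 C, same wells as the reporter screen.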
# [10] = p53 small molecule agonists, cell-based qHTS assay (AID 1963582; active means well fitted activation curve with a large enough effect in the signal ratio in the repeat runs, not every such curve was filed as active; the % refers to the signal ratio)
# In short: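 16 h compound exposure (37 C) of p53 response element–bla cells, preceded by 5 h recovery at 37 C/5% CO2; read-out via LiveBLAzer B/G FRET substrate, 2 h RT, fluorescence intensity.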
# [11] = target: 5-hydroxytryptamine receptor 2A (Homo sapiens) (UniProt P28223); test: 5-hydroxytryptamine receptor 2A (HTR2A) small molecule antagonists, cell-based qHTS assay (AID 1963586); further: nearly all actives have a fitted effect of over 45% in size
# Chain of 5-hydroxytryptamine receptor 2A (Homo sapiens) (P28223 whole entry, looked up): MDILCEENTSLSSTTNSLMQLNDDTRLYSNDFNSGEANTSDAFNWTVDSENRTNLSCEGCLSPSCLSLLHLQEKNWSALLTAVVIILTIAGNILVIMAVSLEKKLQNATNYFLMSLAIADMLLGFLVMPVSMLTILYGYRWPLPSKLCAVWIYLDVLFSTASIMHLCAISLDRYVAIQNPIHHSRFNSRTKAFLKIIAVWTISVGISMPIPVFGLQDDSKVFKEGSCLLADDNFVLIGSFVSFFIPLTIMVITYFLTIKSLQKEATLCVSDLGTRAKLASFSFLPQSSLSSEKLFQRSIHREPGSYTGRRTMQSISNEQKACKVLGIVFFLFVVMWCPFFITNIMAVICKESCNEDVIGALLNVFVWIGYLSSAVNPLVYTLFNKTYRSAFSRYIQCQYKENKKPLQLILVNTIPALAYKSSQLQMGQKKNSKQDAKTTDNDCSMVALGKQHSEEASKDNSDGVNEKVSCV
# In short: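 CHO cells stably expressing human HTR2A were plated for 18 h at 37 C, then loaded with calcium dye for 1 h. Compounds were preincubated 5 min at room temperature before DOI (4 nM solution) was added. Kinetic fluorescence was read for 3 min.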
# [12] = target: 5-hydroxytryptamine receptor 2A (Homo sapiens) (UniProt P28223); test: 5-hydroxytryptamine receptor 2A (HTR2A) small molecule agonists, cell-based qHTS assay (AID 1963587); further: nearly all actives have a fitted effect of over 30% in size
# In short: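 HTR2A-CHO cells, plated 18 h at 37 C/5% CO2, dye-loaded 1 h at 37 C; compounds in DMSO added by pin tool (agonist mode). Intracellular calcium flux read as kinetic fluorescence on FDSS over 2 min at 1 s intervals.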
# [13] = target: Muscarinic acetylcholine receptor M1 (Homo sapiens) (UniProt P11229); test: Cholinergic receptor muscarinic 1 (CHRM1) small molecule agonists, cell-based qHTS assay (AID 1963589); further: nearly all actives have a fitted effect of over 35% in size; further: potency means the concentration at half of the fitted maximal effect
# Chain of Muscarinic acetylcholine receptor M1 (Homo sapiens) (P11229 whole entry, looked up): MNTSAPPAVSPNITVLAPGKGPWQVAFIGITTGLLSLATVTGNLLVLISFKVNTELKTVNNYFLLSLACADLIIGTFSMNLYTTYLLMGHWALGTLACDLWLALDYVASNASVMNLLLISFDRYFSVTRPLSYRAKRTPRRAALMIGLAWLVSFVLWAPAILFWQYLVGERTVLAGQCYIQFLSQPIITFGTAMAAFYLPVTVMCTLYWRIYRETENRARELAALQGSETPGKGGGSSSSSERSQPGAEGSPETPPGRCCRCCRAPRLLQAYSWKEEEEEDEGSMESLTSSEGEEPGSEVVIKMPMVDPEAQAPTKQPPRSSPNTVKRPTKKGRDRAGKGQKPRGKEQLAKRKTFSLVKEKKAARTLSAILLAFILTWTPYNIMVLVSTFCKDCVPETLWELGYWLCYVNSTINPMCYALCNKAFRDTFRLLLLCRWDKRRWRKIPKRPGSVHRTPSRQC
# In short: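 Homogeneous fluorescence calcium flux, agonist mode. Human M1-expressing CHO cells; compound dosed at 15 concentrations, three independent runs; signal sampled every 1 sec.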
# [14] = cAMP Responsive Elements (CRE) small molecule agonists, cell-based qHTS assay (AID 1963590)
# In short: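 HEK 293T cells stably bearing CRE-bla were plated at 2,000 cells per well and rested 18 h. Compounds, positive controls or DMSO were added for 3 h at 37 C. LiveBLAzer B/G substrate was then loaded for 2 h at room temperature.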
# [15] = cAMP Responsive Elements (CRE) small molecule antagonists, cell-based qHTS assay (AID 1963591; active means well fitted inhibition curve with a large enough effect in the signal ratio in the repeat runs, not every such curve was filed as active; the % refers to the signal ratio)
# In short: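 First, CRE-bla HEK293T cells settled 18 h at 37 C. Next, compound and 0.25 uM final NKH477 were applied for 3 h. Last, LiveBLAzer B/G substrate was loaded for 2 h at room temperature.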
# [16] = target: Beta-2 adrenergic receptor (Homo sapiens) (UniProt P07550); test: Adrenergic beta2 receptor (ADRB2) small molecule antagonists, cell-based qHTS assay (AID 1963592); further: series mostly up to about 92 µM; nearly all actives have a fitted effect of over 50% in size
# Chain of Beta-2 adrenergic receptor (Homo sapiens) (P07550 whole entry, looked up): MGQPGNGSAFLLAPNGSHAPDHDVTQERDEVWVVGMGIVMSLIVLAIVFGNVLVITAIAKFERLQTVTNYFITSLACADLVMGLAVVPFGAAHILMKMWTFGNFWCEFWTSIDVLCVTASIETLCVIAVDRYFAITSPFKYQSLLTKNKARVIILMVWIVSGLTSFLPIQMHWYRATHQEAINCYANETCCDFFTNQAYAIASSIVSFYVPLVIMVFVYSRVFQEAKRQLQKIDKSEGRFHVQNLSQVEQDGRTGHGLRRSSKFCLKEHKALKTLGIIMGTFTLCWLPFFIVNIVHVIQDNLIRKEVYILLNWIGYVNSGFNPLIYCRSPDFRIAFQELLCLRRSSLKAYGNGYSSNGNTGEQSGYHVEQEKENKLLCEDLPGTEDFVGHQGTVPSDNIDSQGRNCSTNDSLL
# In short: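 Assay format: CHO-ADRB2 cells, 18-20hr seeding at 37C/5% CO2, then compound plus 1nM isoproterenol agonist mix for 0.5hr RT. Homogeneous time-resolved fluorescence cAMP detection after 1hr, expressed as 665/615 nm ratio.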
# [17] = target: D(2) dopamine receptor (Homo sapiens) (UniProt P14416); test: Dopamine D2 receptor (DRD2) small molecule agonists, cell-based qHTS assay (AID 1963594); further: nearly all actives have a fitted effect of over 35% in size
# Chain of D(2) dopamine receptor (Homo sapiens) (P14416 whole entry, looked up): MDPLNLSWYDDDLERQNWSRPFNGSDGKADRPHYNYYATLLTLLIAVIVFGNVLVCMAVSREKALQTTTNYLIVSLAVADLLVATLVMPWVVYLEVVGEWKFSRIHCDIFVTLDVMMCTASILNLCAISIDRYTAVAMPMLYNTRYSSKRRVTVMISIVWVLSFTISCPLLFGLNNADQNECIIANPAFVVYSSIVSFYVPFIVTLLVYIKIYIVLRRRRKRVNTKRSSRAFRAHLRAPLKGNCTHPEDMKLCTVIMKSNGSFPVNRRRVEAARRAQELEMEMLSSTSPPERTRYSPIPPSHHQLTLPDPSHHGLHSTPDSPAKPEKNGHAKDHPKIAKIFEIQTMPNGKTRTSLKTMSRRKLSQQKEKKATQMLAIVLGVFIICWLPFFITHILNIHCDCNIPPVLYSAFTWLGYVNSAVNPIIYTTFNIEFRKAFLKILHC
# In short: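 HEK293 cells stably expressing DRD2 were cultured 24 h at 37 C, then given Ro20-1724 (0.1 mM final) and compounds for 10 min at room temperature. NKH477 (200nM) was then added for 30 min. cAMP was read by HTRF.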
# [18] = target: D(2) dopamine receptor (Homo sapiens) (UniProt P14416); test: Dopamine D2 receptor (DRD2) small molecule antagonists, cell-based qHTS assay (AID 1963595; active means well fitted inhibition curve with a large enough effect in the signal ratio in the repeat runs, with a control signal flat; the % refers to the signal ratio)
# In short: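 Antagonism was scored as restored cAMP in HEK293-DRD2 cells. These cells were stimulated with 200 nM NKH477 and 12 nM quinpirole for 30 min at room temperature, in the presence of 0.1 mM Ro20-1724.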
# [19] = target: Muscarinic acetylcholine receptor M1 (Homo sapiens) (UniProt P11229); test: Cholinergic receptor muscarinic 1 (CHRM1) small molecule antagonists, cell-based qHTS assay (AID 1963588); further: nearly all actives have a fitted effect of over 40% in size
# In short: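 Compounds were tested at 15 concentrations in three independent runs. Dye-loaded CHRM1-CHO cells were exposed 5 min at room temperature before stimulation by acetylcholine added at 50nM. Intracellular calcium was read kinetically on FDSS for 3 min.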
# [20] = target: Beta-2 adrenergic receptor (Homo sapiens) (UniProt P07550); test: Adrenergic beta2 receptor (ADRB2) small molecule agonists, cell-based qHTS assay (AID 1963593);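 further: CHO cells stably overexpressing human ADRB2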
# In short: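 CHO cells stably over-expressing ADRB2 were plated overnight at 37C, then dosed with compounds plus a stimulation mix containing 100uM IBMX and 25uM Ro-20-1724 for 0.5hr at room temperature. cAMP was measured by HTRF competition, 1hr.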
SMILES,Potency [1],Potency [2],Potency [3],Potency [4],Potency [5],Potency [6],Potency [7],Potency [8],Potency [9],Potency [10],Potency [11],Potency [12],Potency [13],Potency [14],Potency [15],Potency [16],Potency [17],Potency [18],Potency [19],Potency [20]
COc1cc(OC)nc(Oc2cccc(Oc3nc(OC)cc(OC)n3)c2C(=O)O)n1,inactive,inactive,inactive,inactive,inactive,inactive,inactive,inactive,inactive,inactive,inactive,inactive,inactive,inactive,inactive,inactive,inactive,inactive,–,–
C=CCc1ccccc1O,inactive,inactive,inactive,inactive,inactive,inactive,inactive,inactive,inactive,inactive,inactive,inactive,inactive,–,inactive,inactive,–,inactive,inactive,–
[P]#[In],inactive,inactive,inactive,inactive,inactive,inactive,inactive,inactive,inactive,inactive,inactive,inactive,inactive,inactive,inactive,inactive,inactive,inactive,inactive,inactive
C[N+](C)(C)Cc1ccccc1,inactive,inactive,inactive,inactive,inactive,–,inactive,inactive,inactive,–,inactive,inactive,3.07 µM (active) and 5.49 µM (active),inactive,inactive,inactive,inactive,inactive,inactive,inactive
O=S(=O)(Oc1ccc(Cl)cc1)c1ccc(Cl)cc1,inactive,27.7 µM (active) and inactive,inactive,inactive,inactive,–,inactive,inactive,inactive,–,inactive,inactive,inactive,inactive,inactive,inactive,inactive,inactive,inactive,inactive
OCCOCCO,inactive,inactive,inactive,inactive,inactive,–,inactive,inactive,inactive,–,inactive,inactive,inactive,inactive,inactive,inactive,–,inactive,inactive,inactive
CCCC[N+]1(C)CCCCC1,inactive,inactive,inactive,inactive,inactive,–,inactive,inactive,inactive,–,inactive,inactive,inactive,inactive,inactive,inactive,inactive,inactive,inactive,inactive
Clc1ccccc1-c1nnc(-c2ccccc2Cl)nn1,inactive,19.2 µM (active) and 5.43 µM (active),inactive,inactive,inactive,–,inactive,inactive,inactive,–,inactive,inactive,inactive,inactive,inactive,inactive,inactive,inactive,inactive,inactive
CC(=O)/C=C/c1ccccc1,inactive,60 µM (active) and inactive,inactive,inactive,inactive,–,inactive,inactive,inactive,–,inactive,inactive,inactive,inactive,inactive,inactive,inactive,inactive,inactive,–
CCC[N+]1(C)CCCCC1,inactive,inactive,inactive,inactive,inactive,–,inactive,inactive,inactive,–,inactive,inactive,inactive,inactive,inactive,inactive,inactive,inactive,inactive,–
C=CCc1ccc(OC)cc1,inactive,inactive,inactive,inactive,inactive,–,inactive,inactive,inactive,–,inactive,inactive,inactive,inactive,inactive,inactive,inactive,inactive,inactive,–
O=C1CCCN1,inactive,inactive,inactive,inactive,inactive,–,inactive,inactive,inactive,–,inactive,inactive,49.5 µM (active) and inactive,inactive,inactive,inactive,inactive,–,inactive,inactive
O=C(O)c1cc(Oc2ccc(C(F)(F)F)cc2Cl)ccc1[N+](=O)[O-],inactive,inactive,inactive,inactive,inactive,–,inactive,inactive,inactive,–,inactive,inactive,inactive,–,inactive,inactive,inactive,inactive,inactive,inactive
CCCCC(CC)COC(=O)Cl (stereo not drawn),inactive,inactive,inactive,inactive,inactive,–,inactive,inactive,inactive,–,inactive,inactive,inactive,inactive,inactive,inactive,inactive,inactive,inactive,inactive
CC(Cl)(Cl)C(=O)O,inactive,inactive,inactive,inactive,inactive,–,inactive,inactive,inactive,–,inactive,inactive,inactive,inactive,inactive,inactive,inactive,inactive,inactive,inactive
CN(N=O)c1ccccc1,inactive,inactive,inactive,inactive,inactive,–,inactive,inactive,inactive,–,inactive,inactive,inactive,–,inactive,inactive,inactive,inactive,inactive,–
CN1C(=O)CCS(=O)(=O)C1c1ccc(Cl)cc1 (stereo not drawn),inactive,inactive,inactive,inactive,inactive,–,inactive,inactive,inactive,–,inactive,inactive,inactive,inactive,inactive,inactive,inactive,inactive,inactive,inactive
CCCn1cc[n+](C)c1,inactive,inactive,inactive,inactive,inactive,–,inactive,inactive,inactive,–,inactive,inactive,inactive,inactive,inactive,inactive,inactive,inactive,inactive,–
C=CC(Cl)CCl (stereo not drawn),inactive,inactive,inactive,inactive,inactive,–,inactive,inactive,inactive,–,inactive,inactive,inactive,–,inactive,inactive,inactive,inactive,inactive,–
CCOS(=O)(=O)OCC,inactive,68.7 µM (active) and inactive,inactive,inactive,inactive,–,inactive,inactive,inactive,inactive,inactive,inactive,inactive,inactive,inactive,inactive,inactive,–,inactive,–
O=C/C(Cl)=C(/Cl)C(=O)O,inactive,68.5 µM (active) and 68.6 µM (active),inactive,inactive,inactive,–,inactive,inactive,inactive,–,inactive,inactive,inactive,–,inactive,inactive,inactive,inactive,inactive,inactive
C[N+](C)(C)CC(=O)O,inactive,inactive,inactive,inactive,inactive,–,inactive,inactive,inactive,–,inactive,inactive,inactive,inactive,inactive,inactive,inactive,inactive,inactive,inactive
CNC(=O)O/N=C/C(C)(C)SC,inactive,inactive,inactive,inactive,inactive,–,inactive,inactive,inactive,–,inactive,inactive,inactive,inactive,inactive,inactive,inactive,inactive,inactive,inactive
CNC(=O)Oc1cccc2c1OC(C)(C)C2,inactive,inactive,inactive,inactive,inactive,–,inactive,inactive,inactive,inactive,inactive,inactive,inactive,inactive,inactive,inactive,inactive,inactive,inactive,–
O=[N+]([O-])c1ccc(Cl)c(Cl)c1,inactive,inactive,inactive,inactive,inactive,–,inactive,inactive,inactive,–,inactive,inactive,inactive,inactive,–,inactive,inactive,inactive,inactive,–
CC(=O)C=C(C)C,inactive,inactive,inactive,inactive,inactive,–,inactive,inactive,inactive,–,inactive,inactive,inactive,inactive,inactive,inactive,inactive,inactive,inactive,inactive
CCCC[n+]1ccccc1C,inactive,inactive,inactive,inactive,inactive,–,inactive,inactive,inactive,–,inactive,inactive,inactive,–,inactive,inactive,inactive,inactive,inactive,inactive
O=Cc1cccc(Oc2ccccc2)c1,inactive,inactive,inactive,inactive,inactive,–,inactive,inactive,inactive,–,inactive,inactive,inactive,inactive,inactive,inactive,inactive,–,inactive,inactive
